Test [1] has as its system PRMT1 (protein arginine N-methyltransferase 1). The test is described as follows: PRMT1 binders on small-molecule microarrays, primary screen, biochemical, small-molecule microarray, 635 nm fluorescence (AID 1088).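 Also: binding of Prmt1 protein to compounds spotted on small-molecule microarray slides.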 The conditions noted are these: small-molecule microarray binding, higher = more signal.
The nature of test [2]: yeast growth modulation, basal conditions, primary screen, YJM789 clinical isolate, OD600, 24 h (AID 1089).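 Also: growth of clinical yeast isolate S. cerevisiae YJM 789 seeded 1000 cells per well; test concentration not given here.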 To be noted: S. cerevisiae YJM789 growth, higher = more signal, called active from +8 up or from −8 down.
Test [3] can be described thus: fission yeast growth modulation, primary screen, strain 972, OD600, 24 h, no modulator (AID 1090).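 Also: basal condition with compound alone and no growth modifier present; test concentration not given here.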 The conditions noted are these: S. pombe 972 growth, higher = more signal, called active from +8 up or from −8 down.
A short description of test [4]: S. cerevisiae growth modulation with rapamycin, primary screen, strain BY4716, OD600, 96 h (AID 1091). Also: test concentration not given here. The conditions noted are these: higher = more signal, called active from +8 up or from −8 down.
For test [5], the target named is Torsin-1A-interacting protein 2 (Homo sapiens) (UniProt Q8NFQ8). The test is described as follows: LULL1 binders on small-molecule microarray, primary screen, cell lysate, human LULL1 lysate, 635/667 nm fluorescence (AID 1092).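 Also: probe is lysate of COS7 cells overexpressing human LULL1; score merges per-feature 667 nm fluorescence with signal-to-noise.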 The conditions noted are these: hLULL1 lysate binding, 635 nm fluorescence, higher = more signal.
Torsin-1A-interacting protein 2 (Homo sapiens), sequence (Q8NFQ8 whole entry, looked up): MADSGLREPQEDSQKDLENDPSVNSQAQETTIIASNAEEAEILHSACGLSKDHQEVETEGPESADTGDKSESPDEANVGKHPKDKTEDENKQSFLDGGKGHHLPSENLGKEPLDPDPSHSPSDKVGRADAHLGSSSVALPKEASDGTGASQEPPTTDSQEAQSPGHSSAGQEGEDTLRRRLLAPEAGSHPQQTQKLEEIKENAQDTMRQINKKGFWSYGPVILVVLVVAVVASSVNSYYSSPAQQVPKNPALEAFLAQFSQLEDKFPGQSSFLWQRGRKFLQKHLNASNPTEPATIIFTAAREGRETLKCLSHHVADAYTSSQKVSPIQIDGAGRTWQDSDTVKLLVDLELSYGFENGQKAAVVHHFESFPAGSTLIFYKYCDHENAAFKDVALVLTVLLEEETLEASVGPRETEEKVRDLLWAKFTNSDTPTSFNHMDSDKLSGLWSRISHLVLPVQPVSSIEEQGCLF
Test [6] in a line: E. coli growth modulation, two-sided OD650, primary screen, E. coli filamentation project, strain DRC41, 24 h (AID 1093).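 Also: MC1000 strain lacking acrAB efflux and sulA so SOS filamentation is blocked; test concentration not given here.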 The conditions noted are these: OD650, 24 h, higher = more signal, called active from +8 up or from −8 down.
A short description of test [7]: small-molecule microarray binders of probe aLefty2, primary screen, biochemical, biotinylated probe, 635/667 nm fluorescence (AID 1094).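 Also: score merges spot fluorescence near 667 nm with spot signal-to-noise ratio.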 To be noted: higher = more signal.
Test [8] has as its system Noggin (protein binding on small-molecule microarray). Put plainly: Noggin binders on small-molecule microarray, primary screen, biochemical, 635/667 nm fluorescence (AID 1095).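 Also: score merges 667 nm feature fluorescence with signal to noise over triplicate slides.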 The conditions noted are these: 635 nm fluorescence, higher = more signal.
In test [9] the target is Neurogenic locus notch homolog protein 3 (Homo sapiens) (UniProt Q9UM47). Put plainly: NOTCH3 binders on small-molecule microarray, primary screen, biochemical, 635/667 nm fluorescence (AID 1096). The conditions noted are these: NOTCH3 binding, 635 nm fluorescence, higher = more signal.
Neurogenic locus notch homolog protein 3 (Homo sapiens), sequence (Q9UM47 whole entry, looked up): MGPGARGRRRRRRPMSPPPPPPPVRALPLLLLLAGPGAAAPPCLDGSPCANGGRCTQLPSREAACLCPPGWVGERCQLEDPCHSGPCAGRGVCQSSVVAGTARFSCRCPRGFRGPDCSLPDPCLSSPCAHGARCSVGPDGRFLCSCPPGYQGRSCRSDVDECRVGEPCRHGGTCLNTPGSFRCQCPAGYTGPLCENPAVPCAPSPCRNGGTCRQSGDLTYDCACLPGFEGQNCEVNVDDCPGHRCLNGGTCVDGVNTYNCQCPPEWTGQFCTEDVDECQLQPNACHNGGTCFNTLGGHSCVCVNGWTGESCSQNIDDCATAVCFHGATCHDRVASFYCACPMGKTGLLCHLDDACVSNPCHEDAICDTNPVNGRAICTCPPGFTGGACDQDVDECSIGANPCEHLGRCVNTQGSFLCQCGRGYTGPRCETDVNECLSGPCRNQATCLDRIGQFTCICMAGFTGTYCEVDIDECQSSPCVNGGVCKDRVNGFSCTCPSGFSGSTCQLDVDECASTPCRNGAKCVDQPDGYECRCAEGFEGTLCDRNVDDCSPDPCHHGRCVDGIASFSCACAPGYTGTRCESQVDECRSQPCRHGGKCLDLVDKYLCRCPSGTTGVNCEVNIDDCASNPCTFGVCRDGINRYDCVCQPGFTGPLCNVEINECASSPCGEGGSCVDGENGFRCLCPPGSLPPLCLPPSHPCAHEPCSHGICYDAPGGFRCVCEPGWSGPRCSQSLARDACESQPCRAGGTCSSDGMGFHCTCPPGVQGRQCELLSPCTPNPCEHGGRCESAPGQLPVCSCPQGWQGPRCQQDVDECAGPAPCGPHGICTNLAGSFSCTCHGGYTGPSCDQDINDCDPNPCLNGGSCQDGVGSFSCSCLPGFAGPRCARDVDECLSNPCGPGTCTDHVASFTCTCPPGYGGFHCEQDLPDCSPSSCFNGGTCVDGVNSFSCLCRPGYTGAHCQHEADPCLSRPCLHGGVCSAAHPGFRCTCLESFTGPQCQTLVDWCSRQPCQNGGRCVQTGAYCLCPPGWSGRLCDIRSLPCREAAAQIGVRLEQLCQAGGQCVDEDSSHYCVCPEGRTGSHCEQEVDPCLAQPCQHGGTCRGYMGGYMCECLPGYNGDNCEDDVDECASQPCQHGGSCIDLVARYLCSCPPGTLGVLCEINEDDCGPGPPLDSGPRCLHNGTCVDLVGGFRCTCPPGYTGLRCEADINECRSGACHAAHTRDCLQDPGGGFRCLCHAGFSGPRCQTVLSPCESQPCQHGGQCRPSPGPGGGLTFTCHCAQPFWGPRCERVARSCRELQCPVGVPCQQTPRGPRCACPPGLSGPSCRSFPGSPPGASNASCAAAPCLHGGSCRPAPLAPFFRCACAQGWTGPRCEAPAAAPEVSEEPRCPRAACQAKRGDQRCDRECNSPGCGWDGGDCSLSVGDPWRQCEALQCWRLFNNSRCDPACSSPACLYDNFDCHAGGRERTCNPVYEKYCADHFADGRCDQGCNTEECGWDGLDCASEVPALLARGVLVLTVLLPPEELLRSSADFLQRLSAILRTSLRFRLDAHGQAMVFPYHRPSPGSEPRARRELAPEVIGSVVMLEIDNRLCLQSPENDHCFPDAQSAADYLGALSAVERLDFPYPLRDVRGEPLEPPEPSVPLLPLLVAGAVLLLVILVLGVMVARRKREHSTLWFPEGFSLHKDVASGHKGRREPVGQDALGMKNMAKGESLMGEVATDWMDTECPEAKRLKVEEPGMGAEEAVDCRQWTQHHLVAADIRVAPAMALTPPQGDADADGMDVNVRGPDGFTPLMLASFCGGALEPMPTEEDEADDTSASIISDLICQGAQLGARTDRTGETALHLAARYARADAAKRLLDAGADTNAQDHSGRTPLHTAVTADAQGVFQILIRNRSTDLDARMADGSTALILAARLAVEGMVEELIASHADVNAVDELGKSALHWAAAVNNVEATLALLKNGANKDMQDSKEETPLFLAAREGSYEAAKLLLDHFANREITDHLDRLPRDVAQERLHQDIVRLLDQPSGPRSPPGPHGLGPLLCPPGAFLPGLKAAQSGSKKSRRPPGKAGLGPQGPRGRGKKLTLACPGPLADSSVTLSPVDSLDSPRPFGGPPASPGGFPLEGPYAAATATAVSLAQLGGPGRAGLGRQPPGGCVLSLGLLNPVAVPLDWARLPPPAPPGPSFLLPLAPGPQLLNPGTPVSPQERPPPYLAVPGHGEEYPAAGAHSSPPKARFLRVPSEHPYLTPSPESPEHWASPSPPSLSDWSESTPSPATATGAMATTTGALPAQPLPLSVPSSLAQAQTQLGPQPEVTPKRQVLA
Test [10] in a line: small-molecule microarray binders of probe aEGFR, primary screen, biochemical, biotinylated probe, 635/667 nm fluorescence (AID 1097).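 Also: probe is a biotinylated anti-EGFR antibody binding compounds printed on slides; score combines fluorescence near 667 nm and signal to noise of each spot.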 The conditions noted are these: higher = more signal.
The subject of test [11] is Plasmodium falciparum Sir2 (PF13_0152, Sir2A). Put plainly: pfSir2 binders on small-molecule microarrays, primary screen, biochemical, small-molecule microarray, 635 nm fluorescence (AID 1098).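 Also: score merges spot fluorescence intensity with its signal-to-noise ratio.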 The conditions noted are these: small-molecule microarray binding, fluorescence 635 nm; higher = more signal.
Test [12] can be described thus: small-molecule microarray binders of probe aDKK1, primary screen, biochemical, biotinylated probe, 635/667 nm fluorescence (AID 1099).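 Also: score merges 667nm spot fluorescence with signal to noise across triplicate slides; reference of the scale not given here.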 The conditions noted are these: higher = more signal.
A short description of test [13]: small-molecule microarray binders of probe aCHRDL2, primary screen, biochemical, biotinylated probe, 635/667 nm fluorescence (AID 1100). The conditions noted are these: higher = more signal.
Test [14] is described as follows: splicing luciferase reporter signal modulators, primary screen, spliceosome inhibition project, cell-based, HEK293, splice +/- reporter (AID 1101).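 Also: HEK293 cells carrying a splicing-competent luciferase reporter gene; test concentration not given here.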 To be noted: luminescence, 24 h, higher = more signal, called active from +8 up or from −8 down.
Test [15] concerns the target Fibroblast growth factor 10 (Homo sapiens) (UniProt O15520). The test is described as follows: FGF10 binders on small-molecule microarrays, primary screen, biochemical, small-molecule microarray, 635 nm fluorescence (AID 1102). The conditions noted are these: FGF10 binding, fluorescence 635 nm, higher = more signal.
In test [16] the test system is glycogen synthase kinase-3 (GSK3A per assay name; protocol says GSK3B). Put plainly: GSK3 binders on small-molecule microarrays, primary screen, biochemical, small-molecule microarray, 635 nm fluorescence, GSK3A (AID 1103). Also: the record names both GSK3A and GSK3B. To be noted: small-molecule microarray binding, fluorescence 635 nm; higher = more signal.
Test [17] addresses Epidermal growth factor receptor (Homo sapiens) (UniProt P00533). Put plainly: EGFR binders on small-molecule microarrays, primary screen, biochemical, small-molecule microarray, 635 nm fluorescence (AID 1104).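 Also: score merges 667 nm emission intensity with spot signal to noise over triplicate slides.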 The conditions noted are these: EGFR binding, higher = more signal.
Test [18] has as its target Follistatin-related protein 3 (Homo sapiens) (UniProt O95633). Put plainly: FSTL3 binders on small-molecule microarrays, primary screen, biochemical, small-molecule microarray, 635 nm fluorescence (AID 1105).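 Also: score merges emission near 667 nm and signal to noise per printed spot across three slides.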 The conditions noted are these: FSTL3 binding, higher = more signal.
Test [19] has as its target Dickkopf-related protein 1 (Homo sapiens) (UniProt O94907). The test is described as follows: DKK1 binders on small-molecule microarrays, primary screen, biochemical, small-molecule microarray, 635 nm fluorescence scan (AID 1106).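 Also: score merges emission near 667 nm with signal to noise over three replicate slides.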 The conditions noted are these: DKK1 binding, higher = more signal.
Test [20] deals with Inhibin beta A chain (activin A). The test is described as follows: INHBA (activin A) binders on microarrays, primary screen, biochemical, small-molecule microarray, 635 nm fluorescence scan (AID 1107).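 Also: mouse activin A protein probed at 4.33 µg/mL on printed slides; score merges bound-protein fluorescence near 667 nm with spot signal-to-noise.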 The conditions noted are these: small-molecule microarray binding, higher = more signal.

The source made the active and inactive calls.

Dickkopf-related protein 1 (Homo sapiens), sequence (O94907 whole entry, looked up): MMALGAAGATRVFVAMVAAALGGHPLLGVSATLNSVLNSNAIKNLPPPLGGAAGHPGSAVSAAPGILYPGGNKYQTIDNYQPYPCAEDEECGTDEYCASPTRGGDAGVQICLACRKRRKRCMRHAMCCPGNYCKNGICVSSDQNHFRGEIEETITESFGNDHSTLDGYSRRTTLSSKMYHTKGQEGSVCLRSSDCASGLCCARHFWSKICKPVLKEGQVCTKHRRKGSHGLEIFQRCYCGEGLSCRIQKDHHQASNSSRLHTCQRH
Fibroblast growth factor 10 (Homo sapiens), sequence (O15520 whole entry, looked up): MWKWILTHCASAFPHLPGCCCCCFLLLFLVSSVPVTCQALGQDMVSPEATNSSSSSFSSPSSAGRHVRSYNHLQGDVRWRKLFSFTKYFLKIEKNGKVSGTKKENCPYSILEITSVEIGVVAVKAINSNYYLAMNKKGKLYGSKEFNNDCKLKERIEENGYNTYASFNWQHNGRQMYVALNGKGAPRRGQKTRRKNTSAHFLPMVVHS
Follistatin-related protein 3 (Homo sapiens), sequence (O95633 whole entry, looked up): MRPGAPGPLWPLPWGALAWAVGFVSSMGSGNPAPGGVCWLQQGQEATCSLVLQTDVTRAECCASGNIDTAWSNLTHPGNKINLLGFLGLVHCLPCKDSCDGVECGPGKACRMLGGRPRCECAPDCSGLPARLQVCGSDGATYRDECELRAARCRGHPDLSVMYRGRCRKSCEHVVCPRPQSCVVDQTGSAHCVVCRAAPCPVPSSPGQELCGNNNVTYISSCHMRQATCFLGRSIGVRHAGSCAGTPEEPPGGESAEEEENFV
Epidermal growth factor receptor (Homo sapiens), sequence (P00533 whole entry, looked up): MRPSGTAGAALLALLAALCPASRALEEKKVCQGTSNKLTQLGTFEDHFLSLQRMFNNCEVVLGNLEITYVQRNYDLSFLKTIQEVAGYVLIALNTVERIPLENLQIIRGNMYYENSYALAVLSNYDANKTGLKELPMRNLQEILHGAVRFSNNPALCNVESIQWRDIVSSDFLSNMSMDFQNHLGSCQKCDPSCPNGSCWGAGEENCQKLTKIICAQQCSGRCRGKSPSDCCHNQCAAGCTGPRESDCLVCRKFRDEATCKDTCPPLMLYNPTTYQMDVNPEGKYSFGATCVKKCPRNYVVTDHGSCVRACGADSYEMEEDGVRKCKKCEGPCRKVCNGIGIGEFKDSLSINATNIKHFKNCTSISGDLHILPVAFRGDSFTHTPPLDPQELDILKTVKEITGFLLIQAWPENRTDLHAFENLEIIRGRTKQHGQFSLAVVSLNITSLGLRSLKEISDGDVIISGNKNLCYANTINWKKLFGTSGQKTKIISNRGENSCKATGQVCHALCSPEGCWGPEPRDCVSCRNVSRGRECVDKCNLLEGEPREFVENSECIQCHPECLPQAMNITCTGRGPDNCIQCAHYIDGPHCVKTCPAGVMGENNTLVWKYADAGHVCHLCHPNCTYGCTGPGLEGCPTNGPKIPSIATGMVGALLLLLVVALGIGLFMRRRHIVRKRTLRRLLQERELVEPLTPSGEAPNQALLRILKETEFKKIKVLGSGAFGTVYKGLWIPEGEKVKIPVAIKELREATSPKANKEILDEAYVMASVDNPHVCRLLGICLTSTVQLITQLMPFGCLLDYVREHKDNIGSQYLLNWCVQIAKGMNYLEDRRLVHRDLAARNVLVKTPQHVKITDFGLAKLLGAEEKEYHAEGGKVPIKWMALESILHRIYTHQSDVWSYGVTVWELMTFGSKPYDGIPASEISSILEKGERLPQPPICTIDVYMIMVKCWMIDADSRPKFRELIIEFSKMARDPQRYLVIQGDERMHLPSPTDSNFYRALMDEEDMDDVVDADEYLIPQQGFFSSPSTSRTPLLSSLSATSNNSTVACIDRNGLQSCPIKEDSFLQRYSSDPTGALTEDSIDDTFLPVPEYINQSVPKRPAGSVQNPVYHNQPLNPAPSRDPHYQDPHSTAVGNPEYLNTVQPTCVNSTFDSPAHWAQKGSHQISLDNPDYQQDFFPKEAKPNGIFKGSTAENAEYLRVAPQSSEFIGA

For `COCCOC(=O)N1C(=O)[C@@]2(c3cc(C#CCNC(N)=O)ccc31)[C@H](c1ccccc1OCCO)N1[C@H](c3ccccc3)[C@H](c3ccccc3)OC(=O)[C@H]1[C@@H]2C(=O)N1CCN(c2ncccn2)CC1`, the composite z-score is 1.44 in [1]; 2.22 in test [5]; 0.065 in [7]; 0.43 in test [8]; 0.572 in test [9]; -0.0271 in test [10]. The composite z-score in [11] came out at 1.61; in test [12], 0.376; in [13] it was 0.702; in test [15], 1.15; in test [16] it was 0.375; in test [17], 0.315. The composite z-score in test [18] was 0.623; in [19], 0.0239; in test [20] it was 1.35. Also, the z-score in test [2] is -0.0197 (inactive); in test [3] it was 2.11 (inactive); in test [4], 3.85 (inactive); in [6] it was 0.961 (inactive); in [14], -0.099 (inactive).
As to `CCc1cc2c(nc1CC)CCN(CCC(C)=NO[C@@H](C)c1cc(-c3c(C)cc(C)cc3C)no1)C2`, the composite z-score in [1] is 0.608; in test [5] it was 0.468; in [7], -0.0765; in [8], 0.343; in [9] it was -1.5; in test [10] it was -0.172. For the same molecule, the composite z-score was 0.856 in test [11]; -0.227 in test [12]; -0.286 in test [13]; -0.328 in [15]; -0.562 in [16]; -0.408 in [17]. Moreover, the composite z-score in test [18] is -0.473; in test [19], -0.107; in test [20] it was 0.711. Further, the z-score in [2] was -0.889 (inactive); in test [3], -6.86 (inactive); in test [4], -1.26 (inactive); in [6], -0.0254 (inactive); in test [14], -0.596 (inactive).
Take `Cc1cc2c(c(=O)o1)[C@H](O)[C@H]1O[C@H]1C2=O`: the composite z-score in [1] was 0.527; in test [5] it was -0.186; in test [7] it was -0.0569; in test [8], 0.651; in test [9], 0.312; in test [10], -0.0007. Moreover, the composite z-score was 0.412 in test [11]; -0.178 in [12]; -0.245 in test [13]; 0.88 in test [15]; 0.191 in [16]; 0.0205 in test [17]. In addition, the composite z-score in [18] is -0.139; in [19], -0.0438; in [20], 0.623. Besides, the z-score is 0.228 (inactive) in test [2]; -4.24 (inactive) in [3]; -0.643 (inactive) in [4]; -1.02 (inactive) in [6]; -0.331 (inactive) in [14].
For `CCCCC(=C=CC[C@H](O)c1ccccc1OCCO)C[C@H](O)COCc1ccccc1`, the composite z-score in test [1] is -0.0855; in [5], 1.03; in [7], -0.145; in [8], -0.142; in test [9], -0.171; in test [10] it was -0.12. For the same molecule, the composite z-score in test [11] was 1.45; in [12], -0.001; in test [13], 0.309; in test [15], 0.0624; in test [16], -0.285; in test [17] it was -0.792. Further, the composite z-score was -0.349 in [18], -0.355 in test [19] and 0.778 in [20]. The z-score in test [2] was 0.115 (inactive); in test [3], -0.729 (inactive); in [4] it was -0.659 (inactive); in [6] it was 0.0754 (inactive); in [14], -0.139 (inactive).
Consider `CC(C)[C@@H](OCc1ccccc1)[C@H](C)C=NOC[C@@H](C)[C@H](OCc1ccccc1)C(C)C`, for which the composite z-score in test [1] is 0.341; in test [5], -0.218; in [7] it was -0.0862; in test [8] it was 0.367; in test [9] it was 0.421; in [10] it was -0.0234. Further, the composite z-score was 0.556 in test [11]; -0.319 in [12]; -0.552 in test [13]; 0.5 in [15]; -0.076 in test [16]; 0.363 in test [17]. Besides, the composite z-score in test [18] was 0.303; in [19], 0.429; in test [20] it was -0.0094. Further, the z-score in [2] is 0.0268 (inactive); in test [3] it was 0.893 (inactive); in test [4], 0.338 (inactive); in [6], 0.413 (inactive); in test [14], 0.741 (inactive).

The record behind these values is PubChem BioAssay.
